Assay results reported in PubChem BioAssay (Tox21).
Active and inactive are the calls of the source. The call rests on the fitted dose curve; in most records, active means well fitted activation curve with a large enough effect in the repeat runs; inconclusive means weak or mixed curves; inactive means flat fitted curve, though single readings scatter.

target: KiSS-1 receptor (Homo sapiens) (UniProt Q969F8); test: Human kisspeptin (KISS1R) small molecule agonists, calcium flux assay in KISS1R-HEK293 cells (AID 1920064); details: KISS1R-HEK293, calcium flux fluorescence, agonist; series mostly up to 76.8 µM; activation: at the top concentration
Sequence (Q969F8 whole entry, looked up): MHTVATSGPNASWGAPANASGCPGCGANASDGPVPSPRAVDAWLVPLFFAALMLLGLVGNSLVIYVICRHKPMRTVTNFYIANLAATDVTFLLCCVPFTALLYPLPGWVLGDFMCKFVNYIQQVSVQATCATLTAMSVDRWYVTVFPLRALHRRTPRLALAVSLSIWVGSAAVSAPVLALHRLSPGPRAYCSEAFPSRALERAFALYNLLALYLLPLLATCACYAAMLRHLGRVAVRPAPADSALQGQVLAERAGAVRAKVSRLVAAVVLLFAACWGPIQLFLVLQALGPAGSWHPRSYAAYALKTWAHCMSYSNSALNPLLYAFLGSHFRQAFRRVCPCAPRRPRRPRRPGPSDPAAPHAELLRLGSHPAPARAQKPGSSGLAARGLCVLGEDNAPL
Text: National Center for Advancing Translational Sciences [NCATS]
Division of Preclinical Innovation [DPI]
U.S. Environmental Protection Agency [EPA]
National Institutes of Environmental Health Sciences [NIEHS]
National Toxicology Program [NTP]
U.S. Food and Drug Administration [FDA]
Kisspeptin and its receptor KISS1R play key roles in mammalian reproduction due to their involvement in the onset of puberty and control of the hypothalamic-pituitary-gonadal axis such as regulates GnRH release from the hypothalamus. The kisspeptin/KISS1R system also plays a direct role in peripheral organs (including the ovary, testis, uterus, and placenta) and is implicated in reproductive diseases such as miscarriage and polycystic ovary syndrome (PCOS). Abnormal KISS1R activity is associated with abnormal puberty, infertility, endometriosis, and hormone-dependent tumors. The KISS1 receptor (KISS1R, also called GPR54), a G-protein-coupled receptor (GPCR), acts (through phospholipase C) to increase intracellular inositol trisphosphate and then release intracellular calcium stores. Cell-based KISS1R-HEK293 assay is using HEK293 cells that have been genetically engineered to express the human KISS1R, which activity can be measured by calcium signaling. A compound/drug can activate (agonist) KISS1R that can be monitored by levels of intracellular calcium.
KISS1R-HEK293 cells developed by Codex Corp contain human KISS1R gene, which was stably integrated into HEK 293 cells. The compound activation can be detected by fluorescence intensity via calcium flux assay. This cell line has been used to screen the Tox21 10K compound library to identify agonists of KISS1R.
KISS1R-Hek293 cells were dispensed at 1500 cells/4uL/well in 1536-well black wall/clear bottom plates using a multidrop dispenser. After the assay plates were incubated at a 37 C/5% CO2 incubator for 18 hours, 4 microL of Calcium Dye Solution was added to each well. The plates were incubated at 37 C for 1 hour. And then 23 nL of compounds dissolved in DMSO, positive controls, or DMSO only was transferred to the assay plate by a pin tool station. The fluorescence intensity in the plates was measured using FDSS 7000EX kinetic plate reader with a filter set of Ex/Em=480/540 for 3 min at 1 sec intervals. Each test compound was measured at 15 concentrations and in triplicates.
On the % scale 0 is the no-effect control and ±100 the full control effect.

SMILES	activation
CCCCCCCCOc1ccc(C(=O)O)cc1	3.51% (inactive)
C=CCn1c(=O)n([C@@H]2O[C@H](CO)[C@@H](O)[C@H]2O)c2nc(N)[nH]c(=O)c21	-0.607% [at 35.3 µM] (inactive)
CCOC(=O)CCCCCCCCC(=O)OCC	0.0226% (inactive)
Cc1cc(F)ccc1-c1cc(N2CC[C@@H](O)[C@H]2CO)ncc1N(C)C(=O)C(C)(C)c1cc(C(F)(F)F)cc(C(F)(F)F)c1	0.857% (inactive)
CCC(CO)(CO)[N+](=O)[O-]	0.226% (inactive)
COc1ccc(CN(CCN(C)C)c2ncccn2)cc1	-0.208% [at 35.3 µM] (inactive)
COc1cc(C(=O)NCCCCCC(=O)O)cc(OC)c1OC	-0.586% [at 35.3 µM] (inactive)
CC(C(=O)O)c1ccc(C(=O)c2ccccc2)s1 (stereo not given)	1.47% [at 35.3 µM] (inactive)
CCNS(=O)(=O)c1ccc(C)cc1	-2.09% (inactive)
NS(=O)(=O)c1ccc(Cl)c(S(N)(=O)=O)c1	2.96% [at 35.3 µM] (inactive)
O=C1[C@H](CC[C@H](O)c2ccc(F)cc2)[C@@H](c2ccc(O)cc2)N1c1ccc(F)cc1	3.47% [at 35.3 µM] (inactive)
c1ccc(CN(CC2=NCCN2)c2ccccc2)cc1	-1.04% [at 35.3 µM] (inactive)
CCCCCCCCOCCCN	7.1% (inactive)
NS(=O)(=O)c1cc(C2(O)NC(=O)c3ccccc32)ccc1Cl (stereo not given)	-1.18% [at 35.3 µM] (inactive)
C[C@@H](O)[C@H](N)C(=O)O	-0.197% [at 15.8 µM] (inactive)
N[C@@H](COP(=O)(O)O)C(=O)O	0.255% [at 15.8 µM] (inactive)
Clc1cc(Cl)cc(Cl)c1	1.63% (inactive)
CCCCCCCCCCCC[N+](C)(C)CC(=O)[O-]	-1.32% (inactive)
CC(C)CC(C)CC(C)CC(C)COC(=O)c1ccccc1C(=O)OCC(C)CC(C)CC(C)CC(C)C (stereo not given)	-1.83% (inactive)
C=CC(OCC)OCC	4.89% (inactive)

SMILES	activation
C/C=C(/C(=C/C)c1ccc(O)cc1)c1ccc(O)cc1	-1.84% [at 35.3 µM] (inactive)
CC(C)(O)CCc1ccccc1	-2.96% (inactive)
CC=C(Cl)Cl	0.163% (inactive)
CCCCCCCCCOC(C)=O	0.212% (inactive)
Cc1nc2ccc(Cl)cc2[nH]1	-4.75% (inactive)
CC(C)C(=O)OCC(C)(C)C(O)C(C)C (stereo not given)	-1.57% (inactive)
OC[C@@H](O)C(O)[C@@H](O)CO (stereo not given in full)	-2.98% (inactive)
O=C(O)c1cc(Cl)cc(Cl)c1O	-0.111% (inactive)
Cc1c(C)n(CCN(C)C)c2ccc(C(=O)OCCN(C)C)cc12	-2.01% [at 35.3 µM] (inactive)
COc1ccc([C@@H]2Sc3ccccc3NC(=O)[C@@H]2O)cc1	-0.803% [at 35.3 µM] (inactive)
C[C@H](N)C(=O)N[C@@H](C)C(=O)NC1[C@H]2CN(c3nc4c(cc3F)c(=O)c(C(=O)O)cn4-c3ccc(F)cc3F)C[C@@H]12 (stereo not given in full)	-0.685% [at 35.3 µM] (inactive)
CS(=O)(=O)c1ccc(-c2cn3ccccc3n2)cc1	-0.366% [at 35.3 µM] (inactive)
CN(C)c1ccc(C(c2ccccc2)c2ccc(N(C)C)cc2)cc1	1.14% (inactive)
CC(C)(C)NCCNC(C)(C)C	-2.56% (inactive)
Cc1oc(-c2ccccc2)nc1CCC(=O)c1ccc(CC2SC(=O)NC2=O)cc1 (stereo not given)	-0.275% [at 35.3 µM] (inactive)
CC1(C)[C@H]2CC[C@]1(C)C(=O)C2	9.98% (inactive)
CCCCCN(CCCOC)C(=O)C(CCC(=O)O)NC(=O)c1ccc(Cl)c(Cl)c1 (stereo not given)	0.208% [at 35.3 µM] (inactive)
CCCCC	12.9% (inactive)
CCCCCCOC(=O)CCCCC	-1.04% (inactive)
O=C(O)c1c(O)c(-c2ccccc2)nc2ccccc12	3.5% [at 35.3 µM] (inactive)
